Reference: PubChem BioAssay (EPA / NIEHS)
Inconclusive results are not listed. Active and inactive are the calls of the source. Rule for the calls, unless noted: active = hit-call score of the fitted dose curve at least 0.9, where 1 is the maximum; inconclusive = response in the unintended direction; inactive = score below 0.9.

Experiments:
[1] = ATG_TAL_CIS: Attagene CIS-FACTORIAL HepG2 Assay for human TAL Basal Promoter (AID 2282966; active = hit-call score of the fitted dose curve at least 0.9, where 1 is the maximum; inactive = score below 0.9;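 note: background control endpoint measuring basal TAL promoter reporter mRNA not a specific factor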); conditions: HepG2 Attagene cis-factorial TAL promoter reporter; actives raise or lower the signal
In short: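 HepG2 cells were transiently transfected with promoter-driven multiplexed reporter units and dosed for 24 h. Reporter mRNA was measured by RT-PCR with capillary electrophoresis fluorescence; bidirectional fits used DMSO as baseline, serving as a background control.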

[2] = ATG_TGFb_CIS: Attagene CIS-FACTORIAL HepG2 Assay for human Transforming Growth Factor (TGF) (AID 2282967; active = hit-call score of the fitted dose curve at least 0.9, where 1 is the maximum; inactive = score below 0.9); conditions: HepG2 Attagene CIS TGFb reporter, mRNA transcription; actives raise or lower the signal
In short: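 Multiplexed cis-reporter HepG2 system, 24 h treatment; mRNA induction read by fluorescence after RT-PCR and CE; DMSO negative control, bidirectional curve fitting.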

[3] = ATG_M_19_TRANS: Attagene TRANS-FACTORIAL HepG2 Assay for M19 Transcription Factor (Internal Marker) (AID 2282974); conditions: HepG2 Attagene TRANS-FACTORIAL M19 internal marker reporter
In short: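 Using RT-PCR and capillary electrophoresis, reporter mRNA from transiently transfected human HepG2 cells was quantified following 24 h exposure; activity was fitted in the positive direction against DMSO.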

[4] = ATG_GAL4_TRANS: Attagene TRANS-FACTORIAL HepG2 Assay for GAL4 (Internal Marker) (AID 2282976); conditions: HepG2 Attagene TRANS GAL4 internal marker reporter
In short: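 HepG2 cells transiently transfected with multiplexed GAL4-UAS reporter constructs were dosed for 24 h. Reporter mRNA was measured by RT-PCR, 6-FAM primer extension, HpaI digestion and capillary electrophoresis, and gain of signal was fitted relative to DMSO.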

[5] = biological target: Oxysterols receptor LXR-alpha (Homo sapiens) (UniProt Q13133); assay: ATG_LXRa_TRANS: Attagene TRANS-FACTORIAL HepG2 Assay for human Liver X Receptor alpha (LXRa) (AID 2282980); conditions: HepG2 Attagene TRANS reporter, LXRa transactivation
Oxysterols receptor LXR-alpha (Homo sapiens), sequence (Q13133 whole entry, looked up, the tested form may be a part): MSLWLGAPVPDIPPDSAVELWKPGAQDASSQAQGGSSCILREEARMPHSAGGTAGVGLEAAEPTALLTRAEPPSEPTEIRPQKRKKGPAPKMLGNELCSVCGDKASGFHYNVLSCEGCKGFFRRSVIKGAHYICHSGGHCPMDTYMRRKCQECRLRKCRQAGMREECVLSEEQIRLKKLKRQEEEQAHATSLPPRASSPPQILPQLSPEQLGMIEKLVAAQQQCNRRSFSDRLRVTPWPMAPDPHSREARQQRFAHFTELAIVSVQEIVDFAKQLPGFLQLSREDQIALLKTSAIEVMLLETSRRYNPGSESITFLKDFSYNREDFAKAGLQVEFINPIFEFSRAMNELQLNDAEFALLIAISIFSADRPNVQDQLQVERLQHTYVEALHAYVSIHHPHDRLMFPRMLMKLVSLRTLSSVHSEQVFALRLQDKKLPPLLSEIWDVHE
In short: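 HepG2 cells were transiently transfected with multiplexed reporter units driven by chimeric LXRa–GAL4 fusion proteins, then dosed for 24 h. Reporter mRNA was quantified by RT-PCR, fluorescent labelling and capillary electrophoresis; gain of signal fitted against DMSO baseline.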

[6] = biological target: Hepatocyte nuclear factor 4-alpha (Homo sapiens) (UniProt P41235); assay: ATG_HNF4a_TRANS: Attagene TRANS-FACTORIAL HepG2 Assay for human Hepatocyte Nuclear Factor 4 alpha (HNF4a) (AID 2282982); conditions: HepG2 HNF4a transactivation reporter, mRNA readout
Hepatocyte nuclear factor 4-alpha (Homo sapiens), sequence (P41235 whole entry, looked up, the tested form may be a part): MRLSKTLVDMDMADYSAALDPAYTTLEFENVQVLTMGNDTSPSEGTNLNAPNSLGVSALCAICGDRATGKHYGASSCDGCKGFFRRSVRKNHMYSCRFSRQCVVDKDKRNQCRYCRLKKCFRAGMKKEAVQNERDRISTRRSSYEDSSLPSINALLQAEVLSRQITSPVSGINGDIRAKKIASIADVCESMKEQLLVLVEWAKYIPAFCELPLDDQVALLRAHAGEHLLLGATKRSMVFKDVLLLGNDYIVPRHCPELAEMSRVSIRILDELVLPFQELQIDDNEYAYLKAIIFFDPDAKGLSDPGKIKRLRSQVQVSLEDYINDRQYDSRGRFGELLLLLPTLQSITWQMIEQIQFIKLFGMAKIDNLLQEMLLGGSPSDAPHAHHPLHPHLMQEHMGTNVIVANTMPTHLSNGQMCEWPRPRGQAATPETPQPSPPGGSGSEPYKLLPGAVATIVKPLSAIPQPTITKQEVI
In short: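 HepG2 cells transiently transfected with multiplexed GAL4-UAS reporter units responsive to chimeric NR-GAL4 proteins; compound exposure 24 h. Reporter mRNA quantified by RT-PCR, 6-FAM labelling, HpaI digestion and capillary electrophoresis; gain of signal versus DMSO baseline.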

[7] = ATG_M_06_TRANS: Attagene TRANS-FACTORIAL HepG2 Assay for M06 Transcription Factor (Internal Marker) (AID 2282983); conditions: HepG2 Attagene TRANS M06 internal marker reporter;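 note: reporter transcript level by RT-PCR then capillary electrophoresis fluorescence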
In short: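 HepG2 cells transiently transfected with multiplexed GAL4-UAS reporter transcription units; after 24 h compound exposure, reporter mRNA measured by RT-PCR, FAM-labelled primer extension, HpaI digestion and capillary electrophoresis. Gain-of-signal fitted versus DMSO baseline; background control readout.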

[8] = ATG_M_32_TRANS: Attagene TRANS-FACTORIAL HepG2 Assay for M32 Transcription Factor (Internal Marker) (AID 2282984); conditions: HepG2 Attagene TRANS M32 internal marker reporter
In short: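 HepG2 cells transiently transfected with multiple GAL4-UAS reporter transcription units, dosed for 24 hours; reporter mRNA quantified by RT-PCR, 6-FAM primer extension, HpaI digestion and capillary electrophoresis. Gain-of-signal fitted versus DMSO baseline; internal background-control marker.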

[9] = biological target: Nuclear receptor subfamily 4 group A member 2 (Homo sapiens) (UniProt P43354); assay: ATG_NURR1_TRANS: Attagene TRANS-FACTORIAL HepG2 Assay for human Nuclear Receptor Related Protein 1 (NURR1) (AID 2282985); conditions: HepG2 Attagene TRANS reporter, mRNA readout
Nuclear receptor subfamily 4 group A member 2 (Homo sapiens), sequence (P43354 whole entry, looked up, the tested form may be a part): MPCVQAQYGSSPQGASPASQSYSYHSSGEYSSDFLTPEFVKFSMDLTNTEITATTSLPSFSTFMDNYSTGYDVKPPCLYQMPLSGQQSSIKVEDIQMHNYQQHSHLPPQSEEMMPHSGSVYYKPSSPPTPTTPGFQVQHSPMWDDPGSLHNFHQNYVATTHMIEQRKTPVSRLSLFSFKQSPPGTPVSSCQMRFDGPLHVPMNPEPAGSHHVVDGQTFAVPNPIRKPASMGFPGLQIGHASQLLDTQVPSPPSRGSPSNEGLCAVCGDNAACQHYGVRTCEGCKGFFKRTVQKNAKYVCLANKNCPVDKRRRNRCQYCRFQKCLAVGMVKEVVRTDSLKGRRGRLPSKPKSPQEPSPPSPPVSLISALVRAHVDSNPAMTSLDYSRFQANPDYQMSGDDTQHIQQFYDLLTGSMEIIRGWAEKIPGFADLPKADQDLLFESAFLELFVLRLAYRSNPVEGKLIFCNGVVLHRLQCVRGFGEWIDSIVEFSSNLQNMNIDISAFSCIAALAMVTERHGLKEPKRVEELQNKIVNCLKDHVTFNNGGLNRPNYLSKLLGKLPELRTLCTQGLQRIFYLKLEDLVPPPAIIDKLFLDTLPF
In short: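 HepG2 cells transiently transfected with GAL4-UAS reporter units and chimeric NR-Gal4 constructs; chemical exposure 24 h. Reporter mRNA quantified by RT-PCR, fluorescent labelling and capillary electrophoresis; gain of signal fitted relative to DMSO baseline.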

[10] = biological target: Transcriptional activator Myb (Homo sapiens) (UniProt P10242); assay: ATG_Myb_CIS: Attagene CIS-FACTORIAL HepG2 Assay for human Myeloblastosis (Myb) Proto-Oncogene Transcription Factor (AID 2282986; active = hit-call score of the fitted dose curve at least 0.9, where 1 is the maximum; inactive = score below 0.9); conditions: HepG2 Attagene CIS-FACTORIAL Myb reporter transcription; actives raise or lower the signal
Transcriptional activator Myb (Homo sapiens), sequence (P10242 whole entry, looked up): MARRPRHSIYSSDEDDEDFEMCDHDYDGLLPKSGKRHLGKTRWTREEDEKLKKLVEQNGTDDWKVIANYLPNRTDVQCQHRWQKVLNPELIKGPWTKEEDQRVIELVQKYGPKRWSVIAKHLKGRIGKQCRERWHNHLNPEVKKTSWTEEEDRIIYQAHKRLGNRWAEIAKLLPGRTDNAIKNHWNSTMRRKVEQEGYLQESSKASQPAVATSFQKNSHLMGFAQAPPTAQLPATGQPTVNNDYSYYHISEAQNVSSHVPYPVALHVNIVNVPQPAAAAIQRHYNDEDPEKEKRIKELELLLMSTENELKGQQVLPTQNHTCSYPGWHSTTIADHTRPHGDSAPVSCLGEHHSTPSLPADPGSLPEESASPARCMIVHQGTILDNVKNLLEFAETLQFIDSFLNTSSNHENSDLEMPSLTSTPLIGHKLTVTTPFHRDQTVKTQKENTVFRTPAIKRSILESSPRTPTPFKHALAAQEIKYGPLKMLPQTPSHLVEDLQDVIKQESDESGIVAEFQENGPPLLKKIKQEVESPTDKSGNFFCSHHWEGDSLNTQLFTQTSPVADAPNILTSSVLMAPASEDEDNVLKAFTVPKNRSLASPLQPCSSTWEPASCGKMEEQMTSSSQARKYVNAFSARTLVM
In short: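 In this HepG2 transient-transfection format, cis-regulated reporter mRNA is quantified 24 h post-dosing by RT-PCR with capillary electrophoresis, fitted bidirectionally to DMSO baseline.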

[11] = biological target: Nuclear respiratory factor 1 (Homo sapiens) (UniProt Q16656); assay: ATG_NRF1_CIS: Attagene CIS-FACTORIAL HepG2 Assay for human Nuclear Respiratory Factor 1 (NRF1) Orphan Gene (AID 2282987; active = hit-call score of the fitted dose curve at least 0.9, where 1 is the maximum; inactive = score below 0.9); conditions: HepG2 NRF1 cis-element reporter, Attagene multiplex; actives raise or lower the signal
Nuclear respiratory factor 1 (Homo sapiens), sequence (Q16656 whole entry, looked up): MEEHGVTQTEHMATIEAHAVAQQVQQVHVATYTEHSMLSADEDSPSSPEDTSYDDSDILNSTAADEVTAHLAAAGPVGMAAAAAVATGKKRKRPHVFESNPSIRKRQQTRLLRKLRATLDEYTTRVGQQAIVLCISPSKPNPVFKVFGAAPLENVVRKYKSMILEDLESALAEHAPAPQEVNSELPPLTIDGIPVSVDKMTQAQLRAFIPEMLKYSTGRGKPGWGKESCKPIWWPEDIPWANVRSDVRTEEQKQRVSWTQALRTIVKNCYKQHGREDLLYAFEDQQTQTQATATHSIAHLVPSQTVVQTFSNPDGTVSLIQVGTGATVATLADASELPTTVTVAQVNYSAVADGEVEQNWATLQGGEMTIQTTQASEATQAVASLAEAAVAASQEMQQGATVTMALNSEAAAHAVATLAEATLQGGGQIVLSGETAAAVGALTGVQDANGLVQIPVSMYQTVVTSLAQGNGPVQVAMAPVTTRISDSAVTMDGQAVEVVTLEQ
In short: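 Using DMSO as baseline, gain- or loss-of-signal was fitted for reporter mRNA levels in HepG2 cells transiently transfected with cis-regulated reporter units. Samples were taken 24 h after dosing and read by RT-PCR with capillary electrophoresis.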

[12] = biological target: X-box-binding protein 1 (Homo sapiens) (UniProt P17861); assay: ATG_Xbp1_CIS: Attagene CIS-FACTORIAL HepG2 Assay for human X-box Binding Protein 1 (XBP1) (AID 2282972; active = hit-call score of the fitted dose curve at least 0.9, where 1 is the maximum; inactive = score below 0.9); conditions: HepG2 XBP1 cis-element reporter, Attagene multiplex; actives raise or lower the signal
X-box-binding protein 1 (Homo sapiens), sequence (P17861 whole entry, looked up): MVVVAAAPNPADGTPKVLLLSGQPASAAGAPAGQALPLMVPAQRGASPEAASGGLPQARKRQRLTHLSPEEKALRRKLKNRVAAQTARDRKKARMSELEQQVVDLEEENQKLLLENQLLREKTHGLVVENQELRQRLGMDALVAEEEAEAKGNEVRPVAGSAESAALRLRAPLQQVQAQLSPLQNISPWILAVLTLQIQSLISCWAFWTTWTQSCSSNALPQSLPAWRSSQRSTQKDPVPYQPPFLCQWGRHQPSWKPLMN
In short: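 HepG2, transient MRTU transfection (cis-promoter driven), 24 h compound exposure. Total RNA → oligo(dT) RT → PCR → 6-FAM labeling → HpaI cut → CE. Bidirectional fit vs DMSO.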

[13] = biological target: Glucocorticoid receptor (Homo sapiens) (UniProt P04150); assay: ATG_GR_TRANS: Attagene TRANS-FACTORIAL HepG2 Assay for human Glucocorticoid Receptor (GR) (AID 2282978); conditions: HepG2 Attagene TRANS GR reporter, mRNA transcription;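 note: activators score as hits since higher reporter transcript over DMSO is fitted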
Glucocorticoid receptor (Homo sapiens), sequence (P04150 whole entry, looked up, the tested form may be a part): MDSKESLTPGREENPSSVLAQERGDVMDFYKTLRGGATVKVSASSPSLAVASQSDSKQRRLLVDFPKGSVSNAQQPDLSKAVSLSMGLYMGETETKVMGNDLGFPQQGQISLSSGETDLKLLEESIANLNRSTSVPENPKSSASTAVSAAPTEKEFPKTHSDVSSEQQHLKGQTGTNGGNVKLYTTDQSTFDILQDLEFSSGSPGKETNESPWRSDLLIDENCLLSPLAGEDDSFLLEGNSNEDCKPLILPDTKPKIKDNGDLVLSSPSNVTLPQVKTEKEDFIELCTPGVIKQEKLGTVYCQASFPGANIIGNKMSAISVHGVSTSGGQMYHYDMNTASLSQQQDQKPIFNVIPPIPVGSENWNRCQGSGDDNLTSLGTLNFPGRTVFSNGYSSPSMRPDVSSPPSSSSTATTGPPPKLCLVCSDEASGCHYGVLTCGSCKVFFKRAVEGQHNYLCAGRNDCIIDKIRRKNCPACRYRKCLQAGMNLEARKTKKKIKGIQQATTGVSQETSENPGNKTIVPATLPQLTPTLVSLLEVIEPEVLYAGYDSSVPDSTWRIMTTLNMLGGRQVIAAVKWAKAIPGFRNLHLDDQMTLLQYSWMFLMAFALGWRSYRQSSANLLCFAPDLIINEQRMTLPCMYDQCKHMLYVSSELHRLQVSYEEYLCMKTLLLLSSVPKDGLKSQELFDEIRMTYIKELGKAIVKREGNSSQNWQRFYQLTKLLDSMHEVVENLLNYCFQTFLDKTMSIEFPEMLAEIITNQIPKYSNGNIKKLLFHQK
In short: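 Exogenous NR-GAL4 fusion activity was assessed through induced GAL4-UAS reporter transcripts in transfected human HepG2 cells, quantified after 24 h by RT-PCR and fluorescent capillary electrophoresis with DMSO as baseline.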

[14] = biological target: Steroid hormone receptor ERR1 (Homo sapiens) (UniProt P11474); assay: ATG_ERRa_TRANS: Attagene TRANS-FACTORIAL HepG2 Assay for human Estrogen-Related Receptor alpha (ERRa) (AID 2282971); conditions: HepG2 Attagene TRANS reporter, ERRa transactivation
In short: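 HepG2 cells transiently transfected with multiplexed GAL4-UAS reporter units reading chimeric ERRa-Gal4 activity; 24 h compound exposure. Reporter mRNA measured by RT-PCR, 6-FAM labelling, HpaI digest and capillary electrophoresis; gain of signal fitted versus DMSO baseline.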

[15] = biological target: Oxysterols receptor LXR-beta (Homo sapiens) (UniProt P55055); assay: ATG_LXRb_TRANS: Attagene TRANS-FACTORIAL HepG2 Assay for human Liver X Receptor beta (LXRb) (AID 2282981); conditions: HepG2 Attagene TRANS GAL4-LXRb reporter, mRNA
Oxysterols receptor LXR-beta (Homo sapiens), sequence (P55055 whole entry, looked up, the tested form may be a part): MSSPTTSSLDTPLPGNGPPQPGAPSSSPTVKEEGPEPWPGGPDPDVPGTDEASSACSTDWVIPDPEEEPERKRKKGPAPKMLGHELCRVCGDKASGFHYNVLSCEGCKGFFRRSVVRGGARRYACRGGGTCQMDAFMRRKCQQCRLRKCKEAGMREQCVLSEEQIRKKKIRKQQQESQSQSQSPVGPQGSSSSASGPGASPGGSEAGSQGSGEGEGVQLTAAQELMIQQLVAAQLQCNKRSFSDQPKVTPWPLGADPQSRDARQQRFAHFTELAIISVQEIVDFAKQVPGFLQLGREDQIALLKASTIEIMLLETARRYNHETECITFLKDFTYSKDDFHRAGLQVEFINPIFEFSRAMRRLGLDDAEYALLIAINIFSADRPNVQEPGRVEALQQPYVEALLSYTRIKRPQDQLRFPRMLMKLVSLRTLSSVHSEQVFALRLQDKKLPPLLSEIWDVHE
In short: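 HepG2 cells transiently transfected with multiple reporter transcription units carrying chimeric NR-Gal4 proteins acting on GAL4-UAS reporters; compound exposure 24 h. Reporter mRNA quantified by RT-PCR, 6-FAM labelling, HpaI digestion and capillary electrophoresis; gain of signal versus DMSO.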

[16] = biological target: Estrogen receptor (Homo sapiens) (UniProt P03372); assay: ATG_ERa_TRANS: Attagene TRANS-FACTORIAL HepG2 Assay for human Estrogen Receptor alpha (ERa) (AID 2282970); conditions: HepG2 Attagene TRANS ERa GAL4 reporter, mRNA
Estrogen receptor (Homo sapiens), sequence (P03372 whole entry, looked up, the tested form may be a part): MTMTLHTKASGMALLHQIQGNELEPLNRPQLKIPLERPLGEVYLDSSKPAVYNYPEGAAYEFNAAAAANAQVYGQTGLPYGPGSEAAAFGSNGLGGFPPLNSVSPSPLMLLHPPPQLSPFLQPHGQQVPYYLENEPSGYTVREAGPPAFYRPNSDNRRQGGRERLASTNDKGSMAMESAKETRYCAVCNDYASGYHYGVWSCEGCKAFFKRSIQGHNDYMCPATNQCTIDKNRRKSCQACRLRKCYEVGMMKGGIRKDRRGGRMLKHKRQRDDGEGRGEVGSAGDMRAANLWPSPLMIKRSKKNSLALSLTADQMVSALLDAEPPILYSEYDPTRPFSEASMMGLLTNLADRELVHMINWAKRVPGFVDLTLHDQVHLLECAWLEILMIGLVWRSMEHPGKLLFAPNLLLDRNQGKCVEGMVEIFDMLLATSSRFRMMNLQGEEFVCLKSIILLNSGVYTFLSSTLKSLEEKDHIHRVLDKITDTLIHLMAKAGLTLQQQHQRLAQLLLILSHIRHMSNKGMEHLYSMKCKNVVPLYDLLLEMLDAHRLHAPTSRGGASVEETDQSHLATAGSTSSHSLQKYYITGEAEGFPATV
In short: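 HepG2 cells transiently transfected with multiplexed GAL4-UAS reporter units; ERa activity read via exogenous chimeric NR-Gal4 protein. After 24 hour compound exposure, reporter mRNA measured by RT-PCR with 6-FAM labelling and capillary electrophoresis; gain-of-signal fitted relative to DMSO.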

[17] = biological target: Nuclear receptor subfamily 1 group I member 3 (Homo sapiens) (UniProt Q14994); assay: ATG_CAR_TRANS: Attagene TRANS-FACTORIAL HepG2 Assay for human Constitutive Androstane Receptor (CAR) (AID 2282969); conditions: HepG2 Attagene TRANS-FACTORIAL CAR reporter;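 note: activators raise reporter mRNA above DMSO so AC50 marks induction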
In short: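 HepG2 cells transiently transfected with multiplexed GAL4-UAS reporter units expressing chimeric NR-Gal4 proteins; compound exposure 24 h. Reporter mRNA measured by RT-PCR, 6-FAM labelling, HpaI digestion and capillary electrophoresis; gain-of-signal fitted against DMSO baseline.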

[18] = biological target: Estrogen-related receptor gamma (Homo sapiens) (UniProt P62508); assay: ATG_ERRg_TRANS: Attagene TRANS-FACTORIAL HepG2 Assay for human Estrogen-Related Receptor gamma (ERRg) (AID 2282977); conditions: HepG2 Attagene TRANS reporter, ERRg transactivation;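 note: hits increase reporter signal over DMSO so potencies reflect activators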
In short: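 Transient HepG2 transfectants, 24 h compound exposure, GAL4-UAS reporter mRNA by RT-PCR/6-FAM labelling/capillary electrophoresis; positive direction vs DMSO.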

SMILES: CC(C)[C@H]1CC[C@@H](C)CC1=O
- outcome [1]: inactive
- outcome [2]: inactive
- outcome [3]: inactive
- outcome [4]: inactive
- outcome [5]: inactive
- outcome [6]: inactive
- outcome [7]: inactive
- outcome [8]: inactive
- outcome [9]: inactive
- outcome [10]: inactive
- outcome [11]: inactive

SMILES: CCCCCCCCCCCCOCCO
- outcome [1]: inactive
- outcome [2]: inactive
- AC50 [12]: 55.5 µM (active)
- outcome [4]: inactive
- outcome [13]: inactive
- outcome [5]: inactive
- outcome [7]: inactive
- outcome [8]: inactive
- outcome [9]: inactive
- outcome [10]: inactive
- AC50 [11]: 52.5 µM (active)

SMILES: CCC(C(=O)NC(N)=O)c1ccccc1 (stereo not drawn)
- outcome [1]: inactive
- outcome [2]: inactive
- outcome [14]: inactive
- outcome [12]: inactive
- outcome [3]: inactive
- outcome [15]: inactive
- outcome [7]: inactive
- outcome [8]: inactive
- outcome [10]: inactive
- outcome [11]: inactive

SMILES: Clc1ccc2c(c1)C(N1CCNCC1)=Nc1ccccc1O2
- outcome [1]: inactive
- outcome [2]: inactive
- AC50 [16]: 50.1 µM (active)
- AC50 [12]: 33.4 µM (active)
- outcome [4]: inactive
- outcome [13]: inactive
- outcome [15]: inactive
- outcome [6]: inactive
- outcome [7]: inactive
- outcome [8]: inactive
- outcome [10]: inactive
- outcome [11]: inactive

SMILES: OC1OC[C@@H](O)[C@H](O)[C@H]1O (stereo partly drawn)
- outcome [1]: inactive
- outcome [2]: inactive
- outcome [12]: inactive
- outcome [3]: inactive
- outcome [5]: inactive
- outcome [15]: inactive
- outcome [6]: inactive
- outcome [8]: inactive
- outcome [10]: inactive
- outcome [11]: inactive

SMILES: CN1Cc2c(N)cccc2C(c2ccccc2)C1 (stereo not drawn)
- outcome [1]: inactive
- outcome [2]: inactive
- outcome [12]: inactive
- outcome [3]: inactive
- outcome [4]: inactive
- outcome [13]: inactive
- outcome [5]: inactive
- outcome [6]: inactive
- outcome [10]: inactive
- outcome [11]: inactive

SMILES: O=C[C@@H](O)[C@H](O)[C@H](O)CO
- outcome [1]: inactive
- outcome [2]: inactive
- outcome [17]: inactive
- outcome [12]: inactive
- outcome [4]: inactive
- outcome [7]: inactive
- outcome [8]: inactive
- outcome [9]: inactive
- outcome [10]: inactive
- outcome [11]: inactive

SMILES: CC(=O)O[C@H](CC(=O)[O-])C[N+](C)(C)C
- outcome [1]: inactive
- outcome [2]: inactive
- outcome [14]: inactive
- outcome [3]: inactive
- outcome [18]: inactive
- outcome [13]: inactive
- outcome [5]: inactive
- outcome [10]: inactive
- outcome [11]: inactive

SMILES: CC(=O)Nc1ccc(CC(=O)O)cc1
- outcome [1]: inactive
- outcome [2]: inactive
- outcome [16]: inactive
- outcome [12]: inactive
- outcome [3]: inactive
- outcome [4]: inactive
- outcome [13]: inactive
- outcome [15]: inactive
- outcome [10]: inactive
- outcome [11]: inactive
